Laboratory results from PubChem BioAssay AID485317 (Broad Institute, 2010).
Among all 290,000 compounds or so, about 11,000 (3.8%) were called active. This is one part of a sample in which actives are shown more often than they occur. A number with no mark means an inactive call.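 Rule for the calls: active = mean replicate inhibition above about 79%, with every replicate also reaching it (limit read from the data); inconclusive = only one of the two criteria met; inactive = mean below limit and not every replicate reaching it.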

These compounds were tested against FAD-linked sulfhydryl oxidase ALR (Homo sapiens) (UniProt P55789) (assay: ALR-catalysed DTT oxidation blockers – biochemical, H2O2 detection, HRP-luminol luminescence, single point, primary screen (AID 485317)). Conditions: purified ALR, active compounds read high, concentration not given here.
FAD-linked sulfhydryl oxidase ALR (Homo sapiens), sequence (P55789 whole entry, looked up): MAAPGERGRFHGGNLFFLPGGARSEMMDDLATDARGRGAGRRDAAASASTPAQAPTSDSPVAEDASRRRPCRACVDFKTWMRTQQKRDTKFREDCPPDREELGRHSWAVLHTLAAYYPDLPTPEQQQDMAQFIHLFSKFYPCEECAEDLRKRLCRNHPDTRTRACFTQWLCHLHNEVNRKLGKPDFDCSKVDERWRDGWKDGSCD

SMILES | inhibition
Cc1nn(Cc2ccccc2)c(C)c1CNC(=O)c1ccc(F)c(S(=O)(=O)N2CCOCC2)c1 | -0.911%
Cc1cnc(NC(=O)c2ccc(Cl)nc2)s1 | -5.29%
COc1ccc(NC(=O)C2CCC(CNc3c(N4CCCCC4)c(=O)c3=O)CC2)c(OC)c1 (centres undefined) | -10.1%
Cc1cc(=O)oc2cc(OCC3CC(c4ccccc4Cl)=NO3)ccc12 (centres undefined) | 97.9% (active)
COc1ccc(/C=C/C(=O)Nc2cccnc2)cc1OC | -0.926%
COC(=O)c1ccc(CNC(=O)c2ccc(S(=O)(=O)N3CCCCCC3)cc2)cc1 | -5.09%
CCN(CC)S(=O)(=O)c1ccc(N2CCCC2)c(NC(=O)c2ccc([N+](=O)[O-])o2)c1 | -36.7%
CC(=O)Nc1ccc(C(=O)Nc2cccc(S(=O)(=O)NC3=NCCC3)c2)cc1 | -4.84%
Cc1cc(C)cc(OCC(=O)Nc2ccc(N3CCOCC3)cc2N2CCOCC2)c1 | 7.88%
O=C(Nc1ccon1)c1nc[nH]c1C(=O)NCc1ccccc1 | -9.59%
O=C1[C@H]2[C@@H](c3ccc(F)cc3)N3C(=O)N(c4ccc(C(F)(F)F)cc4)C(=O)[C@@]3(Cc3ccccc3)[C@H]2C(=O)N1C1CCCCC1 | 2.08%
CC(=O)C1=C(O)C(=O)N(c2ccc(S(N)(=O)=O)cc2)C1c1ccccc1F (centres undefined) | -0.498%
CN(CC(=O)Nc1ccc(Cl)cc1)CC(=O)Nc1cccc2ccccc12 | 2.05%
Cn1c(SCC(=O)Nc2nccs2)nnc1-c1cccnc1 | 2.9%
Cc1nn(C)c(C)c1NS(=O)(=O)c1ccc(OC(F)(F)F)cc1 | -3.04%
CC1CCCCN1C(=S)NCc1ccccc1 (centres undefined) | -1.5%
Cc1cc(Nc2ccccc2)n(C(=O)c2ccc(N)cc2)n1 | 28.5%
COc1ccc(CCNC(=O)CN2C(=O)COc3ccc(S(=O)(=O)N4CCCC4)cc32)cc1OC | -1.92%
CCn1nc(C(=O)NNC(=O)C2CSC3(C)CCC(=O)N23)c2ccccc2c1=O (centres undefined) | -0.847%
CN(C)CCn1c2c(c(SCC(=O)Nc3ccccc3C(F)(F)F)nc1=O)CCCC2 | 0.246%
Cc1ccc(N2C(=O)N3[C@@H]4c5ccccc5OC[C@@H]4[C@@H](c4ccccc4)[C@@]3(C)C2=O)cc1 | 3%
N#CC1(NC(=O)COC(=O)Cc2n[nH]c(=O)c3ccccc23)CCCCC1 | -18.6%
CCCCn1nc(C(=O)Nc2cccc(C(=O)NC3CC3)c2)c2ccccc2c1=O | -0.223%
Cn1cncc1C#Cc1c(-c2ccsc2)sc2ccccc12 | 1.87%
Oc1c(C(c2cccs2)N2CCN(c3ccc(F)cc3)CC2)sc2ncnn12 (centres undefined) | 95.5% (active)
COc1ccc(NC(=O)CCN2CCCC2)c(OC)c1 | -4.61%
COc1ccccc1OCC(=O)OCc1cc(-c2ccco2)on1 | -3.11%

SMILES | inhibition
COc1cc(Cl)c(C)cc1NC(=O)CSc1nnc(-c2cccnc2)n1Cc1ccco1 | 20.1%
CC(C#N)OC(=O)c1cccnc1SCC(=O)Nc1ccc2c(c1)OCO2 (centres undefined) | -10.2%
C=CCNC(=O)COc1coc(CN2CCN(Cc3ccccc3)CC2)cc1=O | -3.07%
Cc1cc(NC(=O)COC(=O)COc2ccc(Cl)cc2C)c([N+](=O)[O-])cc1C | 89.5% (active)
Cc1ccc2c(CSc3nncs3)cc(=O)oc2c1 | -0.57%
COc1ccc(C(=O)Nc2ccc(N3CCC(C)CC3)cc2)cc1Br | -4.62%
O=C(CCl)NNc1nc(-c2ccccc2)c2cc(Cl)ccc2n1 | 58.6%
O=C(c1cn(-c2ccccc2)nc1-c1cccnc1)N1CCN(S(=O)(=O)c2ccccc2F)CC1 | -0.713%
Cc1cccc(C)c1Nc1nnc(SCC(=O)Nc2sccc2C#N)s1 | 14.7%
CCCCSc1[nH]c(=O)c(C(=O)OCC)cc1C#N | 90% (active)
Cc1cc(=O)[nH]c(SCC(=O)Nc2ccc(Br)cc2)n1 | -7.33%
Cc1ccc(-c2csc(NCCc3nc4cc(Cl)c(Cl)cc4n3CCOCCO)n2)cc1 | -6.99%
Cc1ccc(-n2[nH]c(C)c(/C=N/N3C(=O)c4cccc5cccc(c45)C3=O)c2=O)cc1 | -15.1%
COc1cc(NC(=O)COC(=O)c2cc(S(=O)(=O)N3CCOCC3)ccc2F)cc(OC)c1 | -2.6%
CCn1nnc2cc(C(=O)Nc3ccc(C(=O)OC(C)C)cc3)ccc21 | -0.266%
CSc1ncccc1C(=O)Nc1nc2ccc(F)cc2s1 | -2.85%
N#Cc1c(-c2ccccc2)nc(SCc2ccc([N+](=O)[O-])cc2)[nH]c1=O | 99.5% (active)
O=C(CN1C(=O)CSC1=O)N1CCCC(Nc2ccc(F)cc2)C1 (centres undefined) | 99.1% (active)
CCOC(=O)c1cc(C)nc(S(C)(=O)=O)c1C#N | 15.5%
O=C(C1CCC(=O)N(C2CC2)C1)N1CCN(c2ccc(Cl)cc2)CC1 (centres undefined) | 96.7% (active)
Cc1cccc(NC(=O)CN2C(=O)CNC2=O)c1 | -1.19%
COc1cccc(-c2nc(CS(=O)CC(=O)NCc3ccc(F)cc3)c(C)o2)c1 (centres undefined) | 98.8% (active)
CCn1c(Cc2ccc(OC)cc2)nnc1SCC(=O)Nc1ccc(N2CCOCC2)cc1 | 39.5%
Cn1c(CC(=O)NNC(=O)c2ccccc2F)nc2ccccc21 | -4.08%
O=C(O)c1ccc(/C=N/Nc2nc(N3CCCCC3)nc(N3CCCCC3)n2)cc1 | 3.03%
COc1ccccc1C(c1nnnn1CC1CCCO1)N1CCN(c2ccccc2)CC1 (centres undefined) | 90.9% (active)
COc1ccc(-c2c(-c3cc(OC)cc(OC)c3)n(C)c3ccc(-c4ccn[nH]4)cc23)cc1 | -7.81%
